Only some compounds are listed: those with a hit (about 2.5% of all), similar ones and a draw of the others.
ULK1 primary = blocks human autophagy kinase ULK1. inhibition, % at 5.96 µM. AlphaScreen Atg13 phosphorylation by ULK1, luminescence. hit rate 1.9% among 30,000. AID 1259251. O75385; in the data active = inhibition above about 43%
ASK1 primary = inhibitors of human ASK1 kinase; Q99683; AlphaScreen MKK6 phosphorylation by ASK1, luminescence; inhibition, % at 7.44 µM; hit rate 0.99% among 22,000; in the data active = inhibition above about 35%
Of the large screens only hits and unclear results are named; the others gave an inactive call.

Cc1c(C)c2c(c(C)c1OC(=O)CCC(=O)O)CC[C@@](C)(CCC[C@H](C)CCC[C@H](C)CCCC(C)C)O2	ULK1 primary 73 (no result: ASK1 primary)
COc1ccc(Nc2nccc(-c3cncc(N4CCOCC4)c3)n2)cc1OC	ULK1 primary 47
c1ccc(-c2nc3ncnc(Nc4ccc(N5CCOCC5)cc4)c3[nH]2)cc1	none
COc1cc2nc(Nc3ccc(N4CCOCC4)cc3)nc(Nc3ccc(NC(C)=O)cc3)c2cc1OC	none
CCN1C(=O)C(C)(C)COc2cc(NC(=O)c3ccc(Cl)cc3)ccc21	none (no result: ASK1 primary)
COc1cc(OC)nc(N2CCC(C(=O)N(C)C)CC2)n1	none (no result: ASK1 primary)
COc1ccc2c(c1)CC(C(=O)Nc1ccc(-c3cn[nH]c3C)cc1OCc1ccccn1)CO2 (configuration not stated)	none
c1ccc(CN2CCC(Nc3ncnc4nc(Nc5cnccn5)[nH]c34)CC2)cc1	none
CNC(=O)c1cnccc1Nc1cc(Nc2ccc3c(c2)CC(=O)N3)ncc1C(F)(F)F	none
Cc1ccc(-c2cccc3cnc(Nc4ccc(-n5cnc(-c6ccccn6)n5)cc4)nc23)cn1	none
NS(=O)(=O)c1ccc(Nc2nccc(-c3ccc(NS(=O)(=O)Cc4ccccc4)cc3)n2)cc1	none
O=S1OCC(COc2cccc3ccccc23)O1 (configuration not stated)	none (no result: ASK1 primary)
COc1cc(Nc2nc(NCCO)c3ncn(CCN4CCCC4=O)c3n2)cc(OC)c1OC	none
FC(F)(F)c1ccc(CNc2ncc(-c3cnn(Cc4ccccc4)c3)n3ccnc23)cc1	none
c1cncc(CNc2nc(-c3ccc(N4CCOCC4)nc3)nc3nc[nH]c23)c1	ULK1 primary 59
COc1cc(Nc2nc(Nc3ncccn3)ncc2C)cc(OC)c1OC	none
Oc1ccc(CCNc2nc(NCCN3CCOCC3)nc3c2ncn3C2CCCCC2)cc1	none
Cc1c[nH]c(=O)c2cccc(NC3CCN(C(=O)C(N)c4ccc(Br)cc4)CC3)c12 (configuration not stated)	none
COc1ccc(CCNc2cc(C)nc(N3CCN(Cc4ccc5c(c4)OCO5)CC3)n2)cc1	none
c1ccc(Nc2cc(Nc3ccncn3)ncn2)cc1	ULK1 primary 46
COc1cc(Nc2nc(NC3CCC(O)CC3)nc3c2ncn3-c2ccsc2)cc(OC)c1OC (configuration not stated)	none
COc1cc2nc(NCc3cccnc3)nc(Nc3ccc(N4CCOCC4)cc3)c2cc1OC	none
CCc1nnc(-c2cc3ccccc3n2CC(=O)Nc2ccccc2F)o1	none (no result: ASK1 primary)
O=C(Nc1cccc(Cn2cncn2)c1)c1cccc(-n2cc(Nc3nccn3-c3ccccc3)cn2)c1	none
O=C(OC[C@H]1O[C@H](OC(=O)c2cc(O)c(O)c(OC(=O)c3cc(O)c(O)c(O)c3)c2)[C@H](OC(=O)c2cc(O)c(O)c(OC(=O)c3cc(O)c(O)c(O)c3)c2)[C@@H](OC(=O)c2cc(O)c(O)c(OC(=O)c3cc(O)c(O)c(O)c3)c2)[C@@H]1OC(=O)c1cc(O)c(O)c(OC(=O)c2cc(O)c(O)c(O)c2)c1)c1cc(O)c(O)c(OC(=O)c2cc(O)c(O)c(O)c2)c1	ULK1 primary 86 (no result: ASK1 primary)
COc1ccc(-c2ncc(C)c(Nc3ccccc3)n2)cn1	none
O=C1CCCN1CCCNc1nc(NCc2ccc3c(c2)OCO3)nc2c1ncn2C1CCCCC1	none
COc1cc(Nc2ncc(C)c(Nc3ccccc3)n2)cc(OC)c1OC	ULK1 primary 73
COc1ccc(-c2cc(C(=O)O)nn2C)cc1	none (no result: ASK1 primary)
CNC(=O)c1ccccc1Nc1cc(Nc2ccc(N3CCN(C)CC3)cc2OC)ncc1C(F)(F)F	ULK1 primary 91
CCN(CC)c1nc(NCCO)nc(Nc2ccc(-n3ccnc3)cc2)n1	none
O=C(NC1CC1)c1cccc(Nc2cnccn2)c1	none
CNC(=O)c1ccccc1Nc1cc(Nc2ncccc2C)ncc1C(F)(F)F	ULK1 primary 62
c1cc(Nc2ccc(N3CCOCC3)cc2)nc(-c2ccc(N3CCOCC3)nc2)n1	ULK1 primary 60
CC(C)n1cnc2c(NCc3ccccc3)nc(-c3ccc(C(N)=O)cc3)nc21	none
CC(C)n1cnc2c(Nc3ccc(N4CCOCC4)cc3)nc(NCc3cccnc3)nc21	ULK1 primary 47
CC(=O)Nc1ccc(Nc2ccnc(-c3ccc(N4CCOCC4)nc3)n2)cc1	none
COc1cc(Nc2cc(Nc3ccccc3)ncn2)cc(OC)c1OC	none
Fc1cc(-c2nc(Nc3cccc(Cn4ccnc4)c3)ncc2F)cc(N2CCOCC2)c1	ULK1 primary 79
CC(=O)Oc1c(C)c(C)c2c(c1C)CCC(C)(CCCC(C)CCCC(C)CCCC(C)C)O2 (configuration not stated)	none (no result: ASK1 primary)
Cc1ccc(-c2cccc3cnc(Nc4cccc(C(=O)NC5CC5)c4)nc23)cn1	ULK1 primary 59
COc1ccc(-c2nc(Nc3ccc(NC(C)=O)cc3)c3ncn(Cc4ccc(C(F)(F)F)cc4)c3n2)cc1	none
COc1cc2nc(Nc3ccc(-n4ccnc4)cc3)nc(Nc3ccc(NC(C)=O)cc3)c2cc1OC	none
Cn1cnnc1-c1ccc(Nc2nccc(-c3cncc(N4CCOCC4)c3)n2)cc1	ULK1 primary 58
CC(C)n1cnc2c(Nc3ccccc3)nc(-c3ccc(C(N)=O)cc3)nc21	ULK1 primary 68
Cc1ccc(-c2cccc3cnc(Nc4ccc(C(=O)NC5CC5)cc4)nc23)cn1	ULK1 primary 62
CCOc1cc(/C=N/N2C(=O)C3C(C2=O)C2C=CC3C23CC3)ccc1O (configuration not stated)	none (no result: ASK1 primary)
c1nc(Nc2ccc(N3CCOCC3)cc2)cc(-c2ccc(N3CCOCC3)nc2)n1	none
CC(C)n1cnc2c(NCCO)nc(Nc3ccc(-n4ccnc4)cc3)nc21	none
CC(=O)Nc1ccc(Nc2nc(Nc3ccncc3)nc3c2ncn3C(C)C)cc1	ULK1 primary 66
Cc1ncn(-c2ccc(N(c3ncc4cccc(-c5cnn(C(C)C)c5)c4n3)C(C)C)cc2)n1	ULK1 primary 92
c1cc2ccc3ncc(-c4ccc(-c5ccn[nH]5)cc4)cc3c2cn1	none
CC(=O)Nc1ccc(Nc2nc(NCc3cccnc3)nc3c2ncn3-c2ccccc2)cc1	none
COc1cc(Nc2nc(Nc3ccc4ncccc4c3)ncc2C)cc(OC)c1OC	ULK1 primary 63
COc1cc(Nc2nc(-c3ccc(N4CCOCC4)nc3)nc3nc[nH]c23)cc(OC)c1OC	none
Cc1nc2ccc(Nc3nccc(-c4cncc(N5CCOCC5)c4)n3)cc2o1	none
c1cc(Nc2ccc(N3CCOCC3)cc2)nc(Nc2ccc(N3CCOCC3)cc2)n1	none
O=C(NCCOc1ccccc1)c1ccc2nc(Nc3nccc4ccccc34)sc2c1	none
Clc1ccc2c(c1)CC(c1nc(Nc3cncnc3)c3ccccc3n1)CO2 (configuration not stated)	none
Cc1ncn(-c2ccc(Nc3ncc(Cl)c(-c4cnn(C)c4)n3)cc2)n1	ULK1 primary 66
Cc1cc(O)c2c(c1)Cc1cccc(O)c1C2=O	ULK1 primary 44 (no result: ASK1 primary)
CC(=O)Nc1ccc(Nc2nc(NC3CCC(O)CC3)nc3c2ncn3-c2ccsc2)cc1 (configuration not stated)	ULK1 primary 44
c1ccc2c(-c3nccc(NCCN4CCOCC4)n3)csc2c1	none
O=C(NCc1nc2ccccc2[nH]1)c1cccc(-c2csc3ccccc23)c1	none
CN(C)c1cccc(Nc2nc(C(=O)Nc3ccc4c(c3)OCO4)cs2)c1	none
COc1ccc(S(=O)(=O)/N=C2\C=CC(=O)C(Cl)=C2)cc1	ULK1 primary 44 (no result: ASK1 primary)
CC(=O)Nc1ccc(Nc2nc(NCc3cccnc3)nc3c2ncn3-c2ccsc2)cc1	ULK1 primary 55
O=C(Nc1ccc(-c2ccncc2)c(F)c1)[C@H]1COc2ccccc2O1	none
CCOc1cc(/C=N\NC(=O)c2n[nH]c3c2CCCC3)ccc1O	ULK1 primary 44 (no result: ASK1 primary)

Bioassay records deposited in PubChem BioAssay by The Scripps Research Institute Molecular Screening Center.
